Measurements taken from PubChem BioAssay (EPA / NIEHS).
Active and inactive are the calls of the source. How the source made its calls: active means hit-call score of the fitted dose curve at least 0.9, where 1 is the maximum; inactive means score below 0.9.

assay: CCTE_Shafer_MEA_dev_correlation_coefficient_mean: CCTE's Neural Network Formation Assay for Mean Correlation Coefficient, Shafer Lab (AID 2284093);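 on AC50: well mean pairwise spike train correlation integrated as AUC over recording days 5 to 12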
Protocol: CCTE_Shafer_MEA_dev assay is conducted using Axion Biosystems 48 well microelectrode array (MEA) plates and Maestro recording system. Each well of the MEA plate contains a grid of 16 microelectrodes embedded in the culture surface. Electrically active cells, such as neurons, can be cultured over the electrodes, and electrical activity in these cells can be recorded extracellularly. The spontaneous firing of neurons is captured from each electrode on a microsecond timescale providing both temporally and spatially precise data. […] The CCTE_Shafer_MEA_dev assay uses primary cultures of rat cortical neurons. Recordings are made on days post-plating 5, 7, 9 and 12. As these cultures mature over time, neural networks develop functional activity and form cohesive networks in which electrical activity can be highly coordinated. CCTE_Shafer_MEA_dev_correlation_coefficient_mean is 1 of 19 assay components of the CCTE_Shafer_MEA_dev assay. It measures the correlation coefficent of spikes (action potential firings) between every pair of electrodes in a well during a recording in a microelectrode array (MEA) using Axion Biosystems Maestro 768 channel amplifier with the AxIS adaptive spike detector. The pairwise correlations are averaged across active electrodes to report a well-mean value. To collapse across multiple recordings made on days post-plating 5, 7, 9 and 12, the trapezoidal area-under-the-curve of the component is calculated.Data from the assay component CCTE_Shafer_MEA_dev_correlation_coefficient_mean was analyzed into 1 assay endpoint. This assay endpoint, CCTE_Shafer_MEA_dev_correlation_coefficient_mean, was analyzed in the negative analysis fitting direction relative to DMSO as the negative control and baseline of activity. Using a type of functional reporter, gain or loss-of-signal activity can be used to understand electrical activity.
On the day prior to culture, each well was coated thoroughly with 150 uL of 0.05% polyethyleneimine (PEI, Sigma Cat P3143) in 50 mM HEPES (Sigma Cat H7523) at a pH of 8. The plate was incubated at 37C for one hour. PEI was rinsed out with 500 uL of sterile water three times. Plates were stored at 4C until the day of culture. This culture was plated at a seeding density of 1.5 x 10^5 cells/well on a 48-well MEA plate, prepared as described above. Cells were administered via a 25 uL media/laminin ([…]; Sigma Cat L2020-1MG) drop directly onto the microelectrode array, as adding the cells with the laminin results in better attachment than pre-coating with laminin. After 2 hours, an additional 475 uL of cortical media was added and the cells returned to the incubator. Exposure starts at day 0 of plating and is continued over twelve days of network development until the experiment is terminated. Cells are fed with fresh medium on DIV 5 and 9, following the recordings on those days. The entire volume of media in the well is exchanged and any vehicle or compound treatment is renewed. Complete details are found in OP-NHEERL/ISTD/SBB/TJS/2015-03-r0 (available on request, email shafer.tim@epa.gov). Measurement of the electrical activity is non-invasive, and recordings can be made from the same plate over multiple different days of the culture. In cortical neurons, this allows for the measurement of extracellular action potentials over the period during which networks form in the MEA plate.

Row | Structure (SMILES) | outcome | AC50
1 | OCC(F)(F)C(F)(F)C(F)(F)C(F)F | inactive | –
2 | O=S(=O)(OCCOC(F)(F)F)C(F)(F)F | inactive | –
3 | O=C(O)C(F)(F)C(F)(F)C(F)(F)C(F)(F)C(F)(F)C(F)(F)C(F)(F)C(F)(F)Cl | inactive | –
4 | CC(C)(C)C(=O)CC(=O)C(F)(F)C(F)(F)C(F)(F)F | – | 24.1 µM (active)
5 | COC(=O)CCC(F)(F)C(F)(F)C(F)(F)C(F)(F)F | inactive | –
6 | O=C(O)C(F)(F)C(F)(F)C(F)F | inactive | –
7 | O=C(O)C(F)(F)C(F)(F)C(F)(F)C(F)(F)C(F)(F)C(F)(F)C(F)(F)C(F)(F)C(F)(F)C(F)F | inactive | –
8 | N=C(N)C(F)(F)C(F)(F)C(F)(F)C(F)(F)C(F)(F)C(F)(F)C(F)(F)F | – | 15 µM (active)
9 | Cc1ccc(S(=O)(=O)OCC(F)(F)C(F)(F)C(F)(F)C(F)(F)C(F)(F)C(F)F)cc1 | inactive | –
10 | OC[C@@H](O)[C@@H](O)[C@H](O)[C@@H](O)CO | inactive | –
11 | FC(F)(F)C(F)(F)CNCC(F)(F)C(F)(F)F | inactive | –
12 | OCC(F)(F)C(F)(F)C(F)(F)C(F)(F)C(F)(F)C(F)F | inactive | –
13 | FC(F)(F)C(F)(F)C(F)(F)C(F)(F)C(F)(F)CCI | – | 25.2 µM (active)
14 | C=CC(=O)OCC(F)(F)C(F)(F)C(F)(F)C(F)(F)COC(=O)C=C | – | 4.1 µM (active)
15 | NC(=O)C(F)(F)C(F)(F)C(F)(F)C(F)(F)F | inactive | –
16 | O=C(O)C(F)(F)C(F)(F)C(F)(F)F | inactive | –
17 | CC(CCl)OP(=O)(OC(C)CCl)OC(C)CCl (stereo not drawn) | inactive | –
18 | OCCCC(F)(F)C(F)(F)C(F)(F)F | inactive | –
19 | FC(F)(F)C(F)(F)C(F)(F)C(F)(F)C(F)(F)C(F)(F)CC1CO1 (stereo not drawn) | inactive | –
20 | OCC(F)(F)C(F)(F)C(F)(F)F | inactive | –
21 | O=S(=O)(OCC(F)F)C(F)(F)F | inactive | –
22 | O=C(O)C=C(C(F)(F)F)C(F)(F)F | inactive | –
23 | O=P(O)(O)OCCC(F)(F)C(F)(F)C(F)(F)C(F)(F)C(F)(F)C(F)(F)F | inactive | –
